# Measurements: PubChem BioAssay (NCATS)
# Results filed as inconclusive are left out. Unmarked numbers belong to inactive results. The source made the active and inactive calls. Calls come from the whole dose curve; as a rule, active = well fitted inhibition curve with a large enough effect; inconclusive = small, poorly fitted or top-dose-only effect; inactive = no such curve, though single readings can be large or run the other way.
# Target: Cytochrome P450 3A4 (Homo sapiens) (UniProt P08684)
# Assay: qHTS for inhibitors of CYP3A4 against the NCATS DSHEA and TCM libraries (AID 1919971)
# Conditions: recombinant CYP3A4 enzyme activity, luminescence qHTS; series mostly up to 34.1 µM; activity change, negative = inhibition: at the top concentration
# Source text: Assay Development and Screening Technology Laboratory (ADST)
# National Center for Advancing Translational Sciences (NCATS), Rockville, MD
# National Institute of Health (NIH), Bethesda, Maryland
# Dietary Supplements and Natural Products have minor oversight of their safety and efficacy. We assembled a collection of Dietary Supplements and Natural Products (DSNP) as well as Traditional Chinese Medicinal (TCM) Plant extracts, which were screened against an in vitro panel of assays, including a liver cytochrome p450 enzyme panel, CAR/PXR signaling pathways, and P-gp transporter assays, to assess their activity. This pipeline facilitated the interrogation of Natural Product-Drug Interaction (NaPDI) through prominent metabolizing pathways. In addition, we compared the activity profiles of the DSNP/TCM substances with those of an approved drug collection. Many of the approved drugs have well-annotated mechanisms of action (MOA) while the MOAs for most of the DSNP and TCM samples remain unknown. Based on the premise that compounds with similar activity profiles tend to share similar targets or MOA, we clustered the library activity profiles to identify overlap with the NCATS Pharmaceutical Collection to predict the MOAs of the DSNP/TCM substances. Overall, we highlight four significant bioactivity profiles (measured by p-values) as examples of this prediction. To assess broad cytotoxicity, we employed screening against a HepG2 cell line. In addition, transporter-mediated drug interactions are utilized in the characterization of DDIs using a P-glycoprotein (P-gp) assays. To profile potential P-gp activity, a differential cell viability was measured against two cell lines: a parental KB-3-1 human cervical adenocarcinoma cell line and the drug-resistant subline KB-8-5-11 that overexpresses P-gp.
# To this end, we profiled both collections for potential CAR and/or PXR activity, employing a previously published 1536-well qHTS assay.
# [1] Lee TD, et al. A High-Throughput Screen of a Library of Therapeutics Identifies Cytotoxic Substrates of P-glycoprotein. Mol Pharmacol. Nov 2019;96(5):629-640. doi:10.1124/mol.119.115964
# PROTOCOL TABLE (as described by Inglese J, Shamu CE and Guy RK. 2007)
# SEQUENCE No. (e.g., 1, 2, 3, etc.); […] (e.g., Cells, Incubation, Reagent, etc.); VALUE; DESCRIPTION.
# 1; Reagent; 2 uL; cytochrome P450 enzyme and luciferin substrate or buffer only, white solid-bottom Greiner plate.
# 2; Compounds and control; 16 nL; Kalypsis pintool (Wako USA) equipped with a 1536-well pin head to transfer to the assay plates.
# 3; Incubation; 15 min; room temperature.
# 4; Reagent; 2 uL; nicotinamide adenine dinucleotide phosphate (NADPH).
# 5; Incubation; 30 - 45 min; room temperature in the dark.
# 6; Reagent; 4 uL; P450-Glo assay detection reagent.
# 7; Centrifuge; 1000 RPM; 15 seconds.
# 8; Incubation; 30 min; room temperature.
# 9; Read; Luminescence; ViewLux plate reader.
# NOTES (numbers refer to Sequence numbers above)
# 1. A 2 uL mixture of corresponding enzymes and luciferin substrate (final concentrations CYP enzyme-specific and pro-luciferin substrate-specific) or minus-enzyme (assay buffer conditions supplied by the manufacturer for respective enzyme isoform; typically, 100 mM KPO4) and luciferin substrate were dispensed using a BioRAPTR FRD (Beckman Coulter, Brea, CA) into columns of a 1536-well white solid-bottom medium binding plate (Greiner Bio-One, Monroe, NC). Five isoforms of cytochrome P450 were used (CYP1A2, CYP2C9, CYP2C19, CYP2D6, and CYP3A4).
# 2. Substances (final concentrations of most substances ranged from 19.5 nM to 39.8 uM) and controls (CYP-specific) were transferred (16 nL) via pintool (Wako Automation, Richmond, VA). Intraplate controls furafylline (CYP1A2), sulfaphenazole (CYP2C9), ketoconazole (CYP2C19), quinidine (CYP2D6), and ketoconazole (CYP3A4) were used correspondingly.
# 3. Assay plates were incubated at room temperature for 15 min.
# 4-5. […]
# % is set by controls: 0 for no effect and ±100 for the full control effect; potency is the fitted concentration of half-maximal effect.
# Sequence of Cytochrome P450 3A4 (Homo sapiens) (P08684 whole entry, looked up): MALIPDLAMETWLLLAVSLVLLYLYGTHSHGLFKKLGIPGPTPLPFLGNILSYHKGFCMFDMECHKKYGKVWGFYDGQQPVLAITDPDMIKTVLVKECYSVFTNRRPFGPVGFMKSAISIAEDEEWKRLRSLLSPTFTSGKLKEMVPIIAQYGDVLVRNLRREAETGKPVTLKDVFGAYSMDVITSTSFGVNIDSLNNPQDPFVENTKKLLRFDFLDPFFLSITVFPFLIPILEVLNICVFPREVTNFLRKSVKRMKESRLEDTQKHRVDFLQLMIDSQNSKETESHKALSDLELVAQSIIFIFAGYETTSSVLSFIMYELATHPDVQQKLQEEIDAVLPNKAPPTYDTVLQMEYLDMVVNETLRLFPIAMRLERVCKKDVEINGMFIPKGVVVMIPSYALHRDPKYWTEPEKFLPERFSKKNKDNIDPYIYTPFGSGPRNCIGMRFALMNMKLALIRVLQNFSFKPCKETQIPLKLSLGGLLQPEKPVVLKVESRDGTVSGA
SMILES,"activity change, negative = inhibition",Potency
COc1ccc2c(c1O)-c1c(OC)c(OC)cc3c1[C@H](C2)N(C)CC3,-14.7%,
C=CCc1ccc2c(c1)OCO2,-8.71%,
COC1=CC(=O)OC(CCc2ccccc2)C1 (stereo not given),21.5%,
COC1=C[C@@]23CCN(C)[C@H](Cc4ccc(OC)c(O)c42)C3=CC1=O,-20%,
COC1=CC(=O)O[C@@H](/C=C/c2ccc3c(c2)OCO3)C1,,14.1 µM (active)
C=C[C@H]1CN2CCc3c([nH]c4ccccc34)[C@H]2C[C@@H]1/C(=C\OC)C(=O)OC,,14.1 µM (active)
C=C[C@H]1CN2CC[C@@]3(C(=O)Nc4ccccc43)[C@@H]2C[C@@H]1/C(=C\OC)C(=O)OC,,12.6 µM (active)
COC(=O)C1=CO[C@@H](C)[C@@H]2CN3CC[C@@]4(C(=O)Nc5ccccc54)[C@@H]3CC12 (stereo not given in full),,14.1 µM (active)
O=S(=O)(O)O,-7.67% [at 58.3 µM],
CCCCCCCCCCCCCCCCCCCC(=O)O,-22.3%,
